According to PubChem BioAssay AID1508600 (Functional Genomics Laboratory (NCATS/FGL), 2020):
Out of some 53,000 sequences screened, about 3,700 (7%) were called active. This excerpt belongs to a sample that is enriched for actives. Values without a mark were called inactive.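 Rule for the calls: active = gene knockdowns whose robust z-score for IL-1 alpha signal is at least 2 or at most -2, so actives lie on both sides; inactive = the rest.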

Assay: Components of the Cytosolic LPS Sensing Pathway: Gene Identification via Genome-wide siRNA Screen;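 note: robust z of the log signal after scaling to non-targeting control siRNA wells of the plate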
Conditions: RAW264.7 macrophages, IL-1a HTRF, actives lie on both sides, screened at 100 nM (by protocol), cells primed 5 h with Pam3CSK4 first
Procedure, shortened: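 RAW264.7 mouse macrophages reverse-transfected with single siRNAs (100 nM final) for 48h, primed with Pam3CSK4 for 5 hours, then transfected with LipidA for 24 hour. Supernatant IL-1a read by HTRF; values normalized to negative-control median, log-transformed robust z-scores.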

Sequence	z-score
GGUGCCUCAGAGUAAAUAUTT against Cdk2ap1	-0.895
GCCAAGUCUGCUUCACGAGTT against Nyap1	1.82
CCGUUAGGUUUUUAUCCAATT against Ube2b	0.193
CCCAAGAAGUUUUAUUCUGTT against Zbbx	-0.221
GCUUGAUGACUACCACUGATT against Rrp36	0.496
GGACAAGAUUGUAUCUGCATT against Olfr1507	-0.56
GCAAAAUGGUUCCUUUGGATT against Sec24c	-0.396
GGUGAUGGCUGUUCCUUUCTT against Zdhhc2	0.533
GGAAAUCAGUGAACAUCUUTT against Tshr	0.525
GGUCUCAAUCAGAGUUACATT against Zfp324	-0.936
CCAACGAAGCCAAUAAAUGTT against Pmis2	-2.12 (active)
GCUCCUGUAGACAGGUUAGTT against Serac1	-1.39
GCUUAUAACAGUUGAUGAGTT against Ndufs4	-0.54
CGCCACUGCUUUGAUUACUTT against Coa5	-1.51
CGCUCUAGGAAAACAAUGUTT against Klb	-0.614
GGACCAGUUUGAGUAUGAGTT against Tmem11	-1.58
GGAUCUUCCAAGUUGUCUGTT against Srm	2.42 (active)
GGAUACCAAGCAUCGGAAGTT against Tfap2e	-0.0352
GGUACUUGUACUAAUCGCUTT against Lpcat2	0.683
GCAUCAUUAUCUUACCAACTT against Olfr826	-0.994
GGUUGUCAUAAUCUUGUUATT against Irgq	-0.59
GGCAUUGGAAGAUGCACAGTT against Scp2	0.431
GCUCGAUAUUUUGAAGUCCTT against Cntd1	0.693

Sequence	z-score
GCUCAGUAAUCUGAGGCCATT against Lox	-2.03 (active)
GGCUCUUAGAAAAAUGUUATT against Olfr1156	-0.816
GGUGUUGAACAAAUUAACUTT against Pprc1	0.508
GGACGAUGGUUCCUGAAAATT against Snap91	-1.39
CCUUCUAUUCACUUUACCATT against Vmn1r87	-0.907
GGGAAUCAAAGGCUUUGGGTT against Ms4a1	-1.15
GCACUUAUGAUGUCCUAUUTT against Sema4b	0.606
GGGCGGAGCAUUUUUCUUGTT against Ube2d2b	0.483
GGGAGGGUGUGCAAAAGUUTT against Arl4d	1.26
GGACCUUCCAGCAAGAUUUTT against Rnf13	0.28
GGUGAAGCAGUUUGACUUCTT against Rbm18	0.0154
GCUCUUACAUAGAACUUUGTT against Tpbg	-0.218
GUGAGACCAAGUUACAGGATT against Olfr1504	1.5
GGGCCAUAAGAUCUGUACUTT against Ccl24	0.472
CGGAUAUCCACAAAUAUCGTT against Atp1b3	0.508
GGACUCUCAGAAGAAUGAUTT against Hmmr	2.98 (active)
GGAAAAACGUGGUGAACUATT against Zeb2	0.7
GGGUGUUAGAAAUCAUUAUTT against Dgkd	1.19
GGAAUCAGCAAUGGACCCUTT against Parn	-0.818
GGGCACUGGAACAGAUUUUTT against Ccnh	4.27 (active)
GGACAGAUUUUCACCAUUCTT against Slc1a4	-0.593
CGGCAAUUUGAGUUGAAAATT against Ppp1r2-ps9	-0.571
GGGACCGUCUUAAACAUCUTT against Rsl1d1	2.92 (active)

Sequence	z-score
GCAUCCUUAGUGAUUUCUATT against Slc48a1	0.601
GGUGAAUUUCCUUCUACAUTT against Tas1r1	-1.56
CGUUUUGUACAGAUAUACUTT against Fam3b	-0.571
GGACAAGGAGGAUUUCUUCTT against Nprl2	-0.226
GGACAAAUACCACAAGUUGTT against Simc1	2.13 (active)
GGCUACAAAGGAGUUCCUATT against Sgf29	0.516
GGUAACCAUGAUGAUGACATT against Tmem38b	-2.05 (active)
GGUGGUCACUAAGAAGUUCTT against Prps1l1	2.48 (active)
GGAUUGAGUGACGACUGACTT against Nova2	2.25 (active)
CCAAUCUCCUGUUGUUAAATT against Mlf1	0.557
GCGUGGAAGGUCUGAACACTT against Arfgap3	4.18 (active)
GCCACAGGCCAAGAUCAUUTT against Pafah1b2	-0.614
CCGAGUUCGGGUAUCUUGGTT against Grwd1	-0.885
GGCACAUCUCCCUAACACUTT against Mvb12b	-2.02 (active)
GCUUCUGUCAUAAUGAUAUTT against Pramel6	-2.33 (active)
CCAGUAUUUGAGAAUUCUGTT against Gm4788	-0.763
GGACAAAAGGCAAUCUACATT against Mettl18	2.8 (active)
GGACAAAACCUCAGUUGAUTT against Bves	1.05
GGUGGUUGGAGUACUCAAGTT against Capza1	-2.53 (active)
GGAUGAAGACCCAUAUGUGTT against Ap1b1	-0.287
GGUUAACGGAUCAACAUUUTT against Ube2d2a	1.71
UCAUUAGUAUCCUCCGUAUTT against Olfr919	0.27
GGAUACAAGCCUUUUAACCTT against Sri	-0.0625
